Screens as filed in PubChem BioAssay.
Only some compounds are listed: those with a hit (about 7% of all), similar ones and a draw of the others.
AHR activator: AHR activators, primary screen, cell-based, luminescence, luciferase reporter, human; activation, % at 5 µM; 320,000 tested, 2.5% active; AHR-responsive luciferase reporter cells; Aryl hydrocarbon receptor (Homo sapiens), P35869; in the data active = activation above about 47%
ADAM17 inh: ADAM17 inhibitors, primary screen, biochemical, QFRET; Disintegrin and metalloproteinase domain-containing protein 17 (Homo sapiens), P78536; recombinant ADAM17, EDANS/DABCYL FRET peptide cleavage; inhibition, % at 6.95 µM; 370,000 tested, 0.83% active;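 active = inhibition above the mean of compounds lying between control limits plus 3 SD, set per campaign, cut at about 8.5% in these data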
GRIN3A LBD mod: binders of NR3A ligand-binding domain, primary screen, biophysical, differential scanning fluorimetry, uHTS | Glutamate receptor ionotropic, NMDA 3A (GRIN3A) ligand-binding domain | NR3A LBD differential scanning fluorimetry, Tm shift; 0% = protein alone, 100% = glycine-bound protein | Tm shift relative to glycine control, % at 25 µM | 340,000 tested, 2.5% active;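 active = melting temperature shift of at least 10% of the positive control shift, at one fixed dose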
rCAG binder: binders of r(CAG) RNA repeats, primary screen, biochemical, fluorescence; 370,000 tested, 1.3% active; r(CAG) RNA repeat, TO-PRO-1 dye displacement fluorescence; inhibition, % at 3 µM;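 active = inhibition above the plate cutoff, the mean of all test compounds on that plate plus 3 SD, cut at about 35% in these data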;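 note: higher means more dye released from RNA so lower well fluorescence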
KLK7 zymogen act: proKLK7 zymogen activators, primary screen, biochemical, fluorescence intensity. purified proKLK7, EDANS-DABCYL substrate fluorescence; 100% is mature enzyme control, 0% vehicle. activation, % at 7 µM. 370,000 tested, 0.9% active. AID 652039, 2013;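 active = activation above the mean of all tested compounds plus 3 SD, computed per campaign excluding outliers beyond control limits, cut at about 13% in these data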
ADAM10 inh: human ADAM10 inhibitors, primary screen, biochemical, QFRET, HTS | recombinant ADAM10, EDANS/DABCYL FRET peptide cleavage, 3 h | AID 720582, 2013 | inhibition, % at 7 µM | 370,000 tested, 0.62% active;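 active = inhibition above a per-campaign cutoff equal to the mean of compounds falling between control-based bounds plus 3 SD, cut at about 20% in these data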
Each line names hits and unclear results; the compound was inactive in the other large screens.

C=CCOc1c(Br)cc(/C=N/n2c(CC)n[nH]c2=S)cc1Br	AHR activator 68
O=C(Nc1ccc(O)c(-c2nc3ccccc3s2)c1)C1=COCCO1	AHR activator 50
Cc1cc2nc(-c3ccc(SCC(=O)Nc4ccc(S(=O)(=O)NC5CC5)cc4)nc3)[nH]c2cc1C	GRIN3A LBD mod 32
COc1ccccc1-c1nc2n(n1)C(c1ccccc1Cl)C(C(N)=O)=C(C)N2 (stereo not drawn)	none
CCCCOc1ccc(S(=O)(=O)Nc2ccc(NC(C)=O)cc2)cc1	none
CC(C)(C)OC(=O)NCCc1ccccc1/C=C/S(=O)(=O)NCc1ccccc1	none (no result: AHR activator, GRIN3A LBD mod)
CCn1c(=S)sc2c(=O)n(CC(=O)Nc3ccc(OC)c(Cl)c3)c(C)nc21	GRIN3A LBD mod 12
O=C(Nc1ccc(Oc2cccnc2)cc1)C1CCCCN1Cc1ccc(CO)o1 (stereo not drawn)	GRIN3A LBD mod 10
CN1CCN(c2ccc(S(=O)(=O)N3CCCCC3)cc2NC(=O)/C=C/c2ccc(Cl)c([N+](=O)[O-])c2)CC1	none
Cc1ccc(S(=O)(=O)CCC(=O)Nc2nnc(-c3ccc(F)cc3)o2)cc1	none
C[C@H]1[C@@H](N(C)Cc2cccs2)CC[C@@]23CCCN2C(=O)CCC[C@@H]13	none (no result: AHR activator, GRIN3A LBD mod, rCAG binder, KLK7 zymogen act)
Cc1csc(NC(=O)c2ccc(C(=O)Nc3nc(C)cs3)cc2)n1	none (no result: ADAM17 inh, GRIN3A LBD mod, rCAG binder, KLK7 zymogen act, ADAM10 inh)
CCc1cc(=O)oc2cc3occ(C)c3cc12	none
NC(CO)c1csc(NC(=O)Nc2cccc(Cl)c2)n1 (stereo not drawn)	none (no result: AHR activator, GRIN3A LBD mod)
Cc1ccc(Nc2nc(N)c([N+](=O)[O-])c(NCCO)n2)cc1C	AHR activator 81
Cc1cc(N2CCN(S(=O)(=O)c3ccccc3)CC2)nc2c(C)cccc12	AHR activator 68
Cc1ccc(/C=N/NC(=O)c2cccnc2)o1	AHR activator 72
c1ccc(N/N=C(\Cc2nc3ccccc3[nH]2)c2ccccc2)cc1	AHR activator 149
COc1ccc(CCN2C(=O)CS/C2=N\NC(=O)c2ccc(C(C)(C)C)cc2)cc1OC	none
O=C(Nc1nccs1)c1cc(-c2ccccc2)nn1-c1ccccc1	GRIN3A LBD mod 12
COc1ccc(C(O)c2nc(-c3ccc(F)c(Cl)c3)cs2)cc1 (stereo not drawn)	none (no result: AHR activator, GRIN3A LBD mod)
Cc1ccc(NC(=O)c2ncn(CC(=O)N[C@H](C)c3cccc4ccccc34)n2)cc1C	GRIN3A LBD mod 18 (no result: AHR activator)
COc1ccc(-c2cc(=O)c3cc(C)ccc3[nH]2)cc1	none
CCc1nnc(NS(=O)(=O)c2ccc(NC(=S)NC(=O)/C=C/c3ccc(C(C)C)cc3)cc2)s1	GRIN3A LBD mod 15 (no result: ADAM17 inh, rCAG binder, KLK7 zymogen act, ADAM10 inh)
CCOC(=O)N=Nc1c2ccccc2c2nc3no[nH]c3nc12	GRIN3A LBD mod 24.6 (no result: AHR activator)
CC(C)(C)NC(=O)NC(=O)COC(=O)c1cccc(NS(=O)(=O)c2ccc(F)c(F)c2)c1	none
CN(CCCOC(=O)c1cc2ccccc2o1)C1CN(Cc2cn(Cc3ccc([N+](=O)[O-])cc3)nn2)S(=O)(=O)C1 (stereo not drawn)	none (no result: AHR activator, GRIN3A LBD mod)
Cc1ccc(C(O)c2ncc(-c3cccc(C(F)(F)F)c3)[nH]2)c(C)c1 (stereo not drawn)	none (no result: AHR activator, GRIN3A LBD mod)
Oc1[nH]c2ccccc2c1N=Nc1ccccc1F	AHR activator 53.6
CC(/C=N\Nc1nnc2c(n1)[nH]c1c(C)cccc12)=C\c1ccco1	AHR activator 57
CCOC(=O)C1=C(C(=O)OCC)C2N(Cc3ccc(C#N)cc3)c3ccccc3[C@@]23C[C@@H](C(=O)OC)N(S(=O)(=O)c2ccccc2)C3=N1 (stereo partly drawn)	none (no result: AHR activator, GRIN3A LBD mod)
COc1ccc(Cl)cc1-c1nc(-c2ccc(NC(=O)c3ccncc3)cc2)no1	GRIN3A LBD mod 26
N/C(=N\OC(=O)c1ccc(F)cc1)c1ccccc1	AHR activator 59.9
Cn1c(-c2c(N)n(CCc3ccccc3)c3nc4ccccc4nc23)nc2ccccc21	GRIN3A LBD mod 11 (no result: ADAM17 inh, rCAG binder, KLK7 zymogen act, ADAM10 inh)
CC1Sc2ccc(S(=O)(=O)N3CCC(C(=O)NCCc4ccccc4)CC3)cc2NC1=O (stereo not drawn)	none
CC1=CC(=C(C#N)C#N)C=C(C)N1CCN1CCN(C(=O)Nc2ccc(Cl)c(Cl)c2)CC1	GRIN3A LBD mod 18
O=C(NC(=S)Nc1ccc(NC(=O)c2ccccc2)cc1)c1ccc(F)cc1	GRIN3A LBD mod 20
CCOc1ccc(N(CCCCO)C(=S)NC(=O)c2ccc(C)c(Br)c2)cc1	none
Cn1cc(C(=O)N/N=C/c2ccc([N+](=O)[O-])cc2)c2ccccc21	GRIN3A LBD mod 28.2
COc1ccc(C(O)c2nc(-c3cnn(C)c3)cs2)cc1 (stereo not drawn)	none (no result: AHR activator, GRIN3A LBD mod)
O=C(NC1CCCCN(Cc2cccc(Cl)c2)C1=O)c1ccc2ccccc2c1 (stereo not drawn)	none (no result: AHR activator, GRIN3A LBD mod)
CC(C)CN1C(=O)[C@@]2(CC(=O)N(C)C2c2ccccc2)c2cc(-n3cc(CCCC#N)nn3)ccc21 (stereo partly drawn)	none (no result: AHR activator, GRIN3A LBD mod)
COc1ccccc1/C=C/C(=O)NC(=S)NCC1CCCO1 (stereo not drawn)	AHR activator 69
Cc1cc(C(=O)N/N=C/c2cccc(Cl)c2Cl)no1	AHR activator 47.1
C[C@H]1CCC/C=C/C(=O)c2c(cc(O)c(Cl)c2O)CC(=O)O1	none (no result: AHR activator, GRIN3A LBD mod)
COc1ccc(Cl)cc1NC(=O)CSc1nncn1-c1cccnc1	none
CCCCn1c(N)c(N(Cc2ccccc2OC)C(=O)CN2C(=O)NC(C)(c3ccccc3)C2=O)c(=O)[nH]c1=O (stereo not drawn)	none
Oc1ccc(O)c(Cc2nc3ccccc3s2)c1	none
Clc1cccc(Cl)c1COc1ccccc1CNn1cnnc1	AHR activator 59
Cc1ccc(Nc2nc(C)nc3c2oc2ccccc23)cc1	AHR activator 61
CCCC(=O)OCCNc1cc(SCc2ccco2)c2nonc2c1[N+](=O)[O-]	none
Cn1c(CCN2CCCCC2)nc2cc([N+](=O)[O-])ccc21	none
O=C(CSc1nnc(SCc2ccccc2)s1)N/N=C/c1c[nH]c2ccccc12	none (no result: AHR activator)
CCCOc1ccc(/C=N/Nc2cccc([N+](=O)[O-])c2)c(O)c1	GRIN3A LBD mod 33.1
CC1CCc2c(sc(NC(=S)NC(=O)c3ccccc3)c2C#N)C1 (stereo not drawn)	none
CCn1c(=S)sc2c(=O)n(CC(=O)Nc3ccc(Cl)cc3)c(C)nc21	GRIN3A LBD mod 15
Cc1nc(NC(=O)c2csc3ccccc23)sc1C	GRIN3A LBD mod 28
